± gives the standard deviation of the averaged measurements.
These molecules were tested on RNA polymerase (assay: relative enzymatic activity vs untreated control (fraction); higher = less inhibition). Settings: 100 µM; incubation time: 2 h at 37 C.
Experimental: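 In vitro enzymatic inhibition assays (ProFoldin kits) for 12 purified essential E. coli enzymes or complexes, each treated with 218 active antibacterial compounds at 100 µM for 2 h at 37°C. Read-outs were fluorescence or absorbance (phosphate detection, dye binding), converted to activity via standard curves and expressed relative to untreated DMSO controls.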

`C[C@H]1[C@H](NC(=O)/C(=N\OC(C)(C)C(=O)O)c2csc(N)n2)C(=O)N1S(=O)(=O)O` and `CON=C(C(=O)NC1C(=O)N2C(C(=O)O)=C(C[N+]3(C)CCCC3)CSC12)c1csc(N)n1.[Cl-]` (stereo not drawn) are within error of each other in relative enzymatic activity: 0.869 ± 0.072 for the first, 0.897 ± 0.023 for the second.

`CC(N)O.Cc1cc(CC(C)CC(C)(C)C)n(O)c(=O)c1` (stereo not drawn) and `CCn1cc(C(=O)O)c(=O)c2cc(F)c(N3CCNC(C)C3)c(F)c21.Cl` (stereo not drawn) are within error of each other in relative enzymatic activity: 0.884 ± 0.076 for the first, 1.16 ± 0.36 for the second.

`COc1cc2c(cc1OC)C(=O)C(CC1CCN(Cc3ccccc3)CC1)C2.Cl` (stereo not drawn) and `N[C@@H](C(=O)N[C@@H]1C(=O)N2C(C(=O)O)=C(Cl)CC[C@H]12)c1ccccc1` are within error of each other in relative enzymatic activity: 0.85 ± 0.011 for the first, 0.811 ± 0.13 for the second.

Compared with `O=c1[nH]c(=O)n(C2CC(O)C(CO)O2)cc1F` (stereo not drawn), `Nc1nc(C(=CCC(=O)O)C(=O)NC2C(=O)N3C(C(=O)O)=CCSC23)cs1` (stereo not drawn) is lower in relative enzymatic activity: 0.84 ± 0.0053 for the first, 0.292 ± 0.037 for the second.

Going from `CN(C)c1ccc(O)c2c1CC1CC3C(N(C)C)C(O)=C(C(N)=O)C(=O)C3(O)C(O)=C1C2=O.Cl` (stereo not drawn) to `C=C1c2cccc(O)c2C(=O)C2=C(O)C3(O)C(=O)C(C(N)=O)=C(O)C(N(C)C)C3C(O)C12.Cl` (stereo not drawn), the relative enzymatic activity falls from 0.184 ± 0.083 to 0.052 ± 0.025.

`CO/N=C(\C(=O)N[C@@H]1C(=O)N2C(C(=O)O)=C(CSc3nnnn3C)CS[C@H]12)c1csc(N)n1` and `NCCONC(=O)[C@@H]1CC[C@@H]2CN1C(=O)N2OS(=O)(=O)O` are within error of each other in relative enzymatic activity: 0.8391 ± 0.00096 for the first, 0.902 ± 0.075 for the second.

Work on `CC[C@H]1OC(=O)C[C@@H](O)[C@H](C)[C@@H](O[C@@H]2O[C@H](C)C[C@H](N(C)C)[C@H]2O)[C@@H](CC=O)C[C@@H](C)C(=O)/C=C/[C@]2(C)O[C@H]2[C@@H]1C` yielded a relative enzymatic activity of 0.864 ± 0.08.
